Assay results reported in PubChem BioAssay (Tox21).
Records with an inconclusive call do not appear. Calls of active or inactive are those of the source. The call rests on the fitted dose curve.

Molecular target: D(2) dopamine receptor (Homo sapiens) (UniProt P14416)
Experiment: Dopamine D2 receptor (DRD2) small molecule agonists, cell-based qHTS assay (AID 1963594); further: nearly all actives have a fitted effect of over 35% in size
Details: HEK293-DRD2 cAMP HTRF, agonist mode, 30 min; series mostly up to 92.4 µM; activation: at the top concentration
Source text: National Center for Advancing Translational Sciences [NCATS]
Division of Preclinical Innovation [DPI]
U.S. Environmental Protection Agency [EPA]
National Institutes of Environmental Health Sciences [NIEHS]
National Toxicology Program [NTP]
U.S. Food and Drug Administration [FDA]
DRD2 is the D2 subtype of the dopamine receptor, which is coupled to Gi subtype of G protein-coupled receptor. This G protein-coupled receptor inhibits adenylyl cyclase activity. The DRD2-HEK293 cell line stably expressing D2 dopamine receptor can be used for screening agonists and antagonists of interactions between D2 and its ligands. The Hek293-DRD2 cAMP assay is based on HTRF technology. It measures changes of cAMP accumulation in response to Gi coupled GPCR activation or inhibition.
Tox21 Assay Protocol Summary:
DRD2-Hek293 cells were dispensed at 600 cells/3uL/well in 1536-well white plates using a Multidrop Dispenser. After the assay plates were incubated at a 37 C/5% CO2 incubator for 24 h, 1 uL of Ro20-1724 at final concentration of 0.1 mM was transferred to the assay plate by a Flying Reagent Dispenser. Following Ro20-1724 addition, 23 nL of compound dissolved in DMSO, positive controls or DMSO only was added to the assay plates via Wako pintool station. The assay plates were incubated at room temperature for 10 min. Next, 1 uL of NKH477 at 200nM was added into the plates. After the assay plates were incubated at room temperature for an additional 30 min, 2.5 ul/well of cAMP-d2 and 2.5 ul/well of anti-cAMP-cryptate were added respectively into the assay plates using a Flying Reagent Dispenser. The plates were incubated at room temperature for 1 h. The fluorescence intensity in the plates was measured at 340 nm excitation and 665 & 620 nm emission by an Envision plate reader.
On the % scale 0 is the no-effect control and ±100 the full control effect.

D(2) dopamine receptor (Homo sapiens), sequence (P14416 whole entry, looked up): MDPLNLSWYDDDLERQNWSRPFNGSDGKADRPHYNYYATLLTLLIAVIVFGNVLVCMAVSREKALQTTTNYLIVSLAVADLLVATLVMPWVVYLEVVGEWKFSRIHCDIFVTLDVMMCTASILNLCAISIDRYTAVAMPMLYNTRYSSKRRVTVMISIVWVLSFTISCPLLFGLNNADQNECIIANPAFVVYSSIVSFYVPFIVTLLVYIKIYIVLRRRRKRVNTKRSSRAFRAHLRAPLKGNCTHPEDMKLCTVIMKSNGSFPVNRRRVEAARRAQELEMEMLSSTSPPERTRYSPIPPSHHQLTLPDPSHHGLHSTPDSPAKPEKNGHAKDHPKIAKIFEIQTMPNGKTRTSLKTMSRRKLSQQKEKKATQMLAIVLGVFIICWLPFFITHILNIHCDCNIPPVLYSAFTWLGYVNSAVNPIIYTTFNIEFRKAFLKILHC

SMILES | activation | Potency
NC(=O)c1ccccc1C(N)=O | 1.49% (inactive) | –
Cc1c2ccccc2c(C)c2c1ccc1ccccc12 | – | inactive
COc1cc2nc(N(C)CCCNC(=O)C3CCCO3)nc(N)c2cc1OC (stereo not given) | -8.25% [at 42.5 µM] (inactive) | –
CC(=O)CCc1ccc(OC(C)=O)cc1 | -8.34% (inactive) | –
CN1[C@@H]2CC[C@H]1CC(OC(=O)C(CO)c1ccccc1)C2 (stereo not given in full) | – | inactive
CC(=O)N1CCN(c2ccc(OC[C@H]3CO[C@](Cn4ccnc4)(c4ccc(Cl)cc4Cl)O3)cc2)CC1 | -14.9% (inactive) | –
Cc1cc([N+](=O)[O-])ccc1N | 0.565% (inactive) | –
CCN(CC)CCOC(=O)C(c1ccccc1)C1CCCCC1 (stereo not given) | -22.4% [at 42.5 µM] (inactive) | –
CCCc1nc(C)c2c(=O)[nH]c(-c3cc(S(=O)(=O)N4CCN(CC)CC4)ccc3OCC)nn12 | 1.33% [at 42.5 µM] (inactive) | –
CC/C=C\CCCCCO | 1.52% (inactive) | –
NC(=O)c1c(Cl)cccc1Cl | -3.76% (inactive) | –
C[C@@H]1CC[C@H]2C(C)(C)[C@H]3C[C@@]12CC[C@@]3(C)O | 0.504% (inactive) | –
CCCc1c(OCCCOc2ccc(OCC(=O)O)cc2)ccc(C(C)=O)c1O | 8.57% (inactive) | –
COc1cc(Cc2cnc(N)nc2N)cc(OC)c1OC | – | inactive
CCCCCCCC/C=C\CCCCCCCC(=O)NCc1ccc(O)c(OC)c1 | -3.26% [at 42.5 µM] (inactive) | –
C/C=C/C=C/C=O | -0.615% (inactive) | –
O=P(c1ccccc1)(c1ccccc1)c1ccccc1 | -0.45% (inactive) | –
CCOc1ccc(N=Nc2ccc(/C=C/c3ccc(N=Nc4ccc(OCC)cc4)cc3S(=O)(=O)O)c(S(=O)(=O)O)c2)cc1 | 2.68% (inactive) | –
COCCOC[C@H](CC1(C(=O)NC2CCC(C(=O)O)CC2)CCCC1)C(=O)Oc1ccc2c(c1)CCC2 (stereo not given in full) | 14.9% (inactive) | –
O=C1Cc2cc(CCN3CCN(c4nsc5ccccc45)CC3)c(Cl)cc2N1 | 0.283% [at 42.5 µM] (inactive) | –

SMILES | activation | Potency
CC(NCCC(c1ccccc1)c1ccccc1)c1ccccc1 (stereo not given) | -5.46% [at 42.5 µM] (inactive) | –
CN1C[C@H]2c3ccccc3Oc3ccc(Cl)cc3[C@@H]2C1 | -4.34% [at 42.5 µM] (inactive) | –
O=S(=O)(O)c1ccccc1/C=C/c1ccc(-c2ccc(/C=C/c3ccccc3S(=O)(=O)O)cc2)cc1 | 15.9% (inactive) | –
Cc1ccc(C#N)cc1 | -0.172% (inactive) | –
O=c1[nH]c2ccccc2n1CCCN1CCN(C(c2ccccc2)c2ccccc2)CC1 | -15.5% [at 42.5 µM] (inactive) | –
O=C(CN1CCNCC1)NC1CCCCC1 | -0.416% [at 42.5 µM] (inactive) | –
CC(=O)OC(C)C[N+](C)(C)C (stereo not given) | 0.466% [at 42.5 µM] (inactive) | –
CCCCOC(=O)CO | 2.81% (inactive) | –
CCCCCOc1ccccc1/C(=C\SC)n1ccnc1 | -25.3% [at 42.5 µM] (inactive) | –
Nc1ccc(F)cc1 | -3.8% (inactive) | –
Cc1ccc(N)cc1S(=O)(=O)O | 2.85% (inactive) | –
Cc1ccc2nc(-c3ccc(N)cc3)sc2c1S(=O)(=O)O | 9.08% [at 42.5 µM] (inactive) | –
CN1CCC[C@@H]1c1cccnc1 | 2.15% [at 42.5 µM] (inactive) | –
NCCCN1CCOCC1 | -4.48% (inactive) | –
CC1=C(O)C(=O)CO1 | 2.43% (inactive) | –
COc1ccc(C2CNC(=O)C2)cc1OC1CCCC1 (stereo not given) | -1.8% [at 42.5 µM] (inactive) | –
CC1(C)[C@@H](OC(=O)CCC(=O)O)CC[C@]2(C)[C@H]3C(=O)C=C4[C@@H]5C[C@@](C)(C(=O)O)CC[C@]5(C)CC[C@@]4(C)[C@]3(C)CC[C@@H]12 | -10.5% [at 42.5 µM] (inactive) | –
C=CC(=O)N1CCOCC1 | 6.51% (inactive) | –
CCCCOc1ccc(N)cc1 | -2.43% (inactive) | –
CCCCCCCCCCCCCOC(=O)CCSCCC(=O)OCCCCCCCCCCCCC | 5.42% [at 19 µM] (inactive) | –
